Anthrax LF inh2: anthrax lethal factor protease inhibition | multiplex microsphere protease cleavage assay, LF | actives 0.12% (n = 360,000) | inhibition, % at 10 µM; also: plate controls were buffer without enzyme for full effect and enzyme alone for no effect
Target sequence (P15917 whole entry, looked up): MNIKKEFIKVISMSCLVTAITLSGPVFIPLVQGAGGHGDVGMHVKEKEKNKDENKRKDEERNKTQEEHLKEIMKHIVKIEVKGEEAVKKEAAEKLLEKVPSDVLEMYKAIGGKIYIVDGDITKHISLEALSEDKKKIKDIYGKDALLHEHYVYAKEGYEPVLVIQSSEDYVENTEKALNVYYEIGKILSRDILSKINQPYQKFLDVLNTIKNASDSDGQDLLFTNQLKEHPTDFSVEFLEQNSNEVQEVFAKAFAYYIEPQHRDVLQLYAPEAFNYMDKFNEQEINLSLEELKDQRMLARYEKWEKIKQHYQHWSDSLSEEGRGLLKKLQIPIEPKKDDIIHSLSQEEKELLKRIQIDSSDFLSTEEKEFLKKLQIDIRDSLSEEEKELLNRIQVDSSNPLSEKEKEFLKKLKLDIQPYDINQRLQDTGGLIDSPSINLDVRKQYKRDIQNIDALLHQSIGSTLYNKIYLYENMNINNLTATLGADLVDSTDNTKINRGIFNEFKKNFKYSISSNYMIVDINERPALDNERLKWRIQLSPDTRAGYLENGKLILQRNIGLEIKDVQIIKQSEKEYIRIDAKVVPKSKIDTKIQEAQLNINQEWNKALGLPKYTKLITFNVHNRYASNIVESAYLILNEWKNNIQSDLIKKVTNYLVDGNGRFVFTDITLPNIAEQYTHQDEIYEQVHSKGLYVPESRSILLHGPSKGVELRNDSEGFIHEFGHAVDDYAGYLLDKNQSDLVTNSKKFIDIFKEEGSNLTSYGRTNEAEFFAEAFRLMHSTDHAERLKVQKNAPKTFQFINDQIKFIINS
BoNT A protease: BoNT A light chain protease inhibition; multiplex microsphere protease substrate cleavage, flow cytometry; inhibition, % at 10 µM; actives 0.17% (n = 360,000); AID 588499; also: plate controls were buffer without enzyme for full effect and enzyme alone for no effect
BoNT F protease: inhibitors of Botulinum neurotoxin F light chain protease; actives 0.22% (n = 360,000); Multiplex microsphere protease cleavage assay, flow cytometry; inhibition, % at 10 µM; in the data active = inhibition above about 35%, passing the limit was not always enough; inconclusive = no clear call, values can overlap the other calls; also: plate controls were buffer without enzyme for full effect and enzyme alone for no effect
SSB-PriA inh: inhibitors of Klebsiella pneumoniae PriA binding to SSB C-terminal tail; AlphaScreen SSBct-PriA binding, biotinylated peptide; inhibition, % at 33 µM; actives 0.6% (n = 430,000); AID 1272365; in the data active = inhibition mostly above about 37%, no sharp cut-off; inactive = mostly below about 20%;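 also: plate controls were negative control peptide for no effect and reference peptide for full effect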
Bead autofluor: flagged as autofluorescent in microsphere protease counterscreen; compound autofluorescence counterscreen, microsphere flow cytometry; active compounds read high; fluorescence intensity (no concentration beside the values); actives 3.1% (n = 360,000); AID 624483; in the data active = fluorescence intensity above about 16000; inconclusive = no clear call, values can overlap the other calls
Starred values were filed as active, the others as inactive; ? = inconclusive; nt = no result shown. Hits are enriched below; roughly 3.1% of the tested compounds scored in any of these assays. Rule as the data show it, unless noted: active = inhibition above about 30%; inconclusive = no clear call, values can overlap the other calls; inactive = below that.

SMILES	Anthrax LF inh2	BoNT A protease	BoNT F protease	SSB-PriA inh	Bead autofluor
O=C(O)CCCC(=O)Nc1nc2n(n1)C(c1ccc(F)cc1)CC(c1ccc(Cl)cc1)N2 (stereo unspecified)	0.7	4.5	6.6	21.4	21330*
COc1cc(-c2cc(C(=O)NCC3CCCN3c3ccccc3)[nH]n2)cc(OC)c1OC (stereo unspecified)	nt	nt	nt	59.0*	nt
COC(=O)c1cc(F)c(-n2cncn2)c(F)c1	2.2	?	-3.1	0.9	16245*
COc1ccc(C=NNC(=O)CCC(=O)Nc2ccccc2)cc1OC	nt	nt	nt	-21.1	nt
CC(=O)Nc1cccc(NC(=O)CSC2=Nc3cccnc3Nc3ccccc32)c1	nt	nt	nt	-8.0	nt
OC(CNC1CCCC1)COc1c(F)cc(Br)cc1F (stereo unspecified)	-3.8	0.3	-0.4	-17.2	16538*
CCCn1nc(NC(=O)C2CCCO2)c2cc3cc(C)ccc3nc21 (stereo unspecified)	-1.1	-0.3	-1.5	-28.9	21148*
CCOC(=O)N1CCC(Nc2c(Nc3ccc(F)cc3)c(=O)c2=O)CC1	1.4	0.8	-6.0	-8.5	3871
COc1ccc(CCNS(=O)(=O)c2ccc(OC)cc2)cc1	-7.8	-0.6	1.1	-12.4	9563
CCN(Cc1ccncc1)S(=O)(=O)c1ccc(C(C)=O)cc1	0.3	1.4	1.6	10.8	22742*
CC1(C)CC(=O)C(C=Nc2ccc(Cl)cn2)=C(O)C1	-0.4	0.3	9.0	-8.0	4505
Oc1cccnc1N=Cc1c(O)ccc2ccccc12	nt	nt	nt	58.0*	nt
COc1ccc(C(=O)OCc2cc(-c3cccs3)on2)c(OC)c1	nt	nt	nt	-21.0	nt
O=C1C2N=NN(Cc3nc(-c4ccccc4Cl)no3)C2C(=O)N1c1ccc2c(c1)OCO2 (stereo unspecified)	nt	nt	nt	-3.0	nt
O=C(O)C1CCCN1c1nc2ccccc2o1 (stereo unspecified)	nt	nt	nt	-2.0	nt
CN(C)CC(C)(C)CNC(=O)c1cc(=O)c2ccccc2o1	-1.2	2.4	3.3	-16.1	21817*
O=C(Oc1coc(CSc2nnc(NC(=O)C3CC3)s2)cc1=O)c1c(F)cccc1F	-5.0	48.5*	-3.5	-3.4	3946
CC1=C(C(=O)OCC2CCCO2)C(c2ccccc2)C2=C(CCCC2=O)N1 (stereo unspecified)	2.1	-0.3	-0.5	-3.8	4901
CC(C)(C)c1ccc(N2C(=O)Cc3c2nc(N)c(C#N)c3N)cc1	?	?	?	18.9	?
CCC(C)n1c(SC(C)C#N)nc2ccccc2c1=O (stereo unspecified)	-5.2	1.2	-13.4	-32.6	9779
Cc1ccc(N2C(=O)C3ON(c4ccccc4)C(c4ccncc4)C3C2=O)c(C)c1 (stereo unspecified)	-6.0	0.2	-1.8	-13.8	4259
O=c1[nH]c2ccsc2c(=O)n1-c1ccc(F)c(Cl)c1	-10.3	?	10.2	-6.6	17764*
CCCn1c(=N)n(CC(O)COc2ccc(C)cc2)c2ccccc21 (stereo unspecified)	-0.7	?	?	-0.1	4068
O=C(NCCS(=O)(=O)N1CCc2ccccc2C1)c1ccc(Br)o1	nt	nt	nt	-7.0	nt
CCOc1ccc(-c2nn(-c3ccccc3)cc2/C=C2\SC(=S)N(C3CCS(=O)(=O)C3)C2=O)cc1 (stereo unspecified)	28.8	35.8*	42.9*	-10.5	2755
SMILES	Anthrax LF inh2	BoNT A protease	BoNT F protease	SSB-PriA inh	Bead autofluor
CC(=O)Nc1ccc(N(C(=O)Cc2c[nH]c3ccccc23)C(C(=O)NC2CCCCC2)c2ccco2)cc1 (stereo unspecified)	0.7	0.4	2.6	12.8	2129
Cc1oc2c(c1C(=O)NCc1ccccc1)CCCC2	-1.3	-1.4	-22.6	1.0	9873
O=C(O)c1cccc(NS(=O)(=O)c2ccccc2F)c1	nt	nt	nt	-9.0	nt
Cc1nc2ccccc2c(=O)n1-c1cccc(NC(=O)c2cc(Br)ccc2Cl)c1	nt	nt	nt	6.0	nt
CC(C(=O)NC(=O)NC1CCCCC1)N1CCN(C(c2ccccc2)c2ccccc2)CC1 (stereo unspecified)	-6.6	-1.9	-6.8	0.2	16823*
O=C(COc1ccc2ccccc2c1Br)N1CCCCC1	-2.6	-1.4	-6.5	-13.2	6432
CC(=O)c1cccc(NC(=O)C2CC(c3ccc(F)cc3)=NO2)c1 (stereo unspecified)	-3.7	-0.2	21.2	-10.5	4262
CC1(c2ccccn2)Nc2ccccc2-c2nc3ccccc3n21 (stereo unspecified)	-3.0	-1.2	-3.9	-1.8	22286*
CO[C@@H](CNC(=O)Cc1cccc2ccccc12)c1ccsc1	nt	nt	nt	-16.0	nt
Oc1cccc2ccc[n+](CC(O)Cn3c4ccccc4c4ccccc43)c12 (stereo unspecified)	-4.1	-0.1	-22.3	73.4*	1949
COc1cc2c(cc1NC(=O)COc1ccccc1OC)oc1ccccc12	-1.0	1.0	0.0	-13.9	20273*
O=C(NCc1ccc2c(c1)OCO2)c1ccc(CN2CCOCC2)cc1	-0.9	-1.3	-3.7	4.2	16861*
Cc1ccc(NC(=O)COC(=O)CN2C(=O)c3ccccc3C2=O)cc1	0.5	1.7	0.2	-3.5	8747
O=[N+]([O-])c1ccc(NCCCN2CCOCC2)c2ncccc12	-0.3	-0.2	2.1	-1.9	4379
O=C(CSc1ccc(-c2ccccn2)nn1)NCc1ccc(F)cc1	1.0	-1.5	-4.5	3.0	4753
O=C(COc1ccc(S(=O)(=O)N2CCCCC2)cc1)NCc1cccnc1	-1.5	2.4	4.2	-9.6	22072*
CN(C)S(=O)(=O)c1ccc(/C(O)=C2/C(=O)C(=O)N(Cc3cccnc3)C2c2ccncc2)cc1 (stereo unspecified)	-2.9	-3.3	-6.7	nt	17829*
CN(C)c1ccc(C=NN2C(=S)SC(C)(C)C2N(O)C(=O)Nc2ccc([N+](=O)[O-])cc2)cc1 (stereo unspecified)	nt	nt	nt	45.5*	nt
N#C/C(=C\c1cccnc1)C(=O)Nc1cccc(Cl)c1	-5.2	-0.8	-3.6	12.9	4521
COC(=O)c1sc(NC(=O)c2c(C)noc2C)nc1C	nt	nt	nt	-11.0	nt
COc1ccc(Cl)cc1-n1c(N)c(C(=O)NCC2CCCO2)sc1=S (stereo unspecified)	nt	nt	nt	-1.0	nt
Cc1c(NC(=O)CN2CCCc3ccccc32)c(=O)n(-c2ccccc2)n1C	-1.6	?	-2.6	-7.6	22099*
Cc1c2c(cc3c1[nH]c1ccccc13)C=NCC2	0.3	-9.7	21.9	-11.3	21778*
CCc1nc2sc3ccccc3c(=O)c2c(=O)n1CCOC	-3.9	1.3	1.0	2.1	19591*
CCc1c(C)c2ccc(OCC(=O)N(C)C)c(C)c2oc1=O	1.3	0.9	3.9	-16.6	21643*
SMILES	Anthrax LF inh2	BoNT A protease	BoNT F protease	SSB-PriA inh	Bead autofluor
O=C1CSC(=S)N1N=Cc1c(F)cccc1F	nt	nt	nt	2.2	nt
Cc1ccccc1C(=O)NCCn1ncc2c(=O)n(Cc3cccc4ccccc34)cnc21	nt	nt	nt	8.0	nt
O=C(C[n+]1cc(Br)cc2ccccc21)c1ccccc1	46.4*	100.3*	33.9	7.8	6295
CC(=O)C(N=Nc1ccccc1)(Sc1nnc(-c2ccccc2)n1-c1ccccc1)C(C)=O	1.4	-2.4	-2.8	10.1	22141*
CCCCC(c1nc2ccccc2[nH]1)n1c(-c2ccccc2)nc2cc(C)c(C)cc21 (stereo unspecified)	-0.4	-2.4	-19.4	nt	6080
O=C(CSc1ccc(-c2ccccn2)nn1)NCCc1ccccc1	nt	nt	nt	81.3*	nt
CC(C)CCn1c(CN2CCN(Cc3ccccc3)CC2)nc2c1c(=O)n(C)c(=O)n2C	2.9	?	-1.2	2.6	20587*
O=C(CN1CCN(Cc2nc3ccccc3[nH]2)CC1)NCc1ccco1	nt	nt	nt	-11.0	nt
CCC(Sc1nc(C)cc(=O)[nH]1)C(=O)Nc1nc2c(s1)CCCC2 (stereo unspecified)	-7.4	?	-2.9	-8.7	22164*
O=C(Nc1ccc(N2CCOCC2)cc1)Nc1ccc(Cl)c(Cl)c1	-7.8	-4.2	-8.4	23.2	17169*
